Here are results for 26 compounds from PubChem BioAssay.

A number with no mark means an inactive call. The source made the active and inactive calls.

One assay in a line: basal CRE-LacZ reporter activity in PC12 – cell-based, unstimulated, primary screen (AID 1145). As to conditions: no forskolin, luminescence, 4.5 h, higher = more signal, called active from +8 up or from −8 down.
Consider `CCOC(=O)C[C@H]1[C@H](OC(=O)c2cc3ccccc3oc2=O)[C@@H](NC(=O)CC(C)C)c2cc(OCCCO)ccc2N1C(=O)Cc1ccc(OC)cc1`, for which the z-score is 1.02.
On the same count and under the same terms, then `O=C(NC1CC1)[C@@H]1c2ccccc2C(=O)N(CC23CC4CC(CC(C4)C2)C3)[C@H]1c1ccc(CO)cc1`, with 0.0026; and `C=CCN1C(=O)[C@@]2(O[C@@H](CCn3cc([C@H](O)c4ccccc4)nn3)[C@H]([Si](C)(C)c3ccc(OC)cc3)[C@H]2C)c2cc(N3C(=O)c4cccc5cccc3c45)ccc21`, with 9.39 (active).
Same read-out and setting: for `CCOC(=O)C[C@H]1[C@H](OC(=O)c2ccccc2-c2ccccc2)[C@@H](NC(=O)c2ccc3ccccc3c2)c2cc(OCCCO)ccc2N1C(=O)Cc1ccc(OC)cc1` the value was 3.37.
The same measure, in the same setting: then `COC(=O)[C@@]1(Cc2ccc(OC)cc2)[C@H]2c3cc(C(=O)N4CCCC4)n(Cc4ccc(Cl)c(C(F)(F)F)c4)c3C[C@H]2CN1C(=O)c1ccccc1`, with 0.0143; and `CCCC[C@H]1C[C@@H]1[C@@H]1N(C(C)=O)[C@H](c2cccc(OC)c2)CC12CC2`, with 0.583.
Regarding `COc1ccc(CCNC(=O)[C@@H]2c3ccccc3C(=O)N(Cc3ccccc3OC)[C@H]2c2ccc(CO)cc2)cc1`, the z-score is 0.531.
Still for that read-out and setting: for `O=C1C=C(c2ccccc2)C(=O)C2=C1CC([C@H]1Oc3ccccc3S(=O)(=O)N3CCC[C@@H]13)=CC2` the value was 4.67.
On the same count and under the same terms, then `COCCOC(=O)N1C(=O)[C@@]2(c3cc(C#Cc4ccc(OC)cc4)ccc31)[C@H](c1ccc(OCCO)cc1)N1[C@H](c3ccccc3)[C@H](c3ccccc3)OC(=O)[C@H]1[C@@H]2C(=O)NC[C@H](O)c1ccccc1`, with -0.463.

Another assay is described as follows: forskolin-driven CRE-LacZ activity in PC12 – cell-based, CRE-LacZ reporter, forskolin-stimulated, primary screen (AID 1146).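 Also: PC12 cells with 6xCRE LacZ reporter stimulated by forskolin 10 µM; beta-galactosidase reporter signal reflecting CREB driven transcription.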 As to conditions: luminescence, 4.5 h, higher = more signal, called active from +8 up or from −8 down.
Turning to `CC(C)C(O)C1C=CC2C(=O)NC(=O)C2N1Nc1ccccn1` (stereo unspecified), the z-score was 0.219.
Still for that read-out and setting: then `C=CCC(OC(C)=O)[C@@H]1[C@@H](N(Cc2cccc3ccccc23)C(=O)c2ccc(-c3ccccc3)cc2)c2cc(OCCCO)ccc2N1C(=O)Cc1ccc2ccccc2c1` (stereo partly specified), with 0.0677; and `COc1cc(CO)cc(I)c1O[C@H]1C=C(C(=O)NCCO)C[C@@H]2O[C@H]12`, with 3.07.
Still for that read-out and setting: then `CC(C)[Si](C#CCCc1ccccc1)(O[C@H](c1ccccc1)c1cn(Cc2ccccc2)nn1)C(C)C`, with -0.105; and `O=C1[C@H]2C=C(I)[C@H](C[C@@H]2c2ccccc2)[C@@]12CO2`, with 1.31; and `C=C(/C(=C/C[C@@H](OC(C)=O)c1cccc(OCCO)c1)c1cnc2ccccc2c1)C(C)C`, with 1.32.
Still for that read-out and setting: for `COCCOC(=O)N1C(=O)[C@@]2(c3cc(C#CCC(C(=O)OC)C(=O)OC)ccc31)[C@H](C(=O)Nc1nc3ccccc3s1)[C@H]1C(=O)O[C@H](c3ccccc3)[C@H](c3ccccc3)N1[C@@H]2c1ccc(OCCO)cc1` the value was 0.323; for `C=CCNC(=O)[C@H]1[C@@H]2C(=O)O[C@@H](c3ccccc3)[C@@H](c3ccccc3)N2[C@@H](c2ccc(OCCO)cc2)[C@]12C(=O)Nc1ccccc12`, 1.1.
On to `COC(=O)[C@@]1(Cc2ccc(F)cc2)[C@H]2c3cc(C(=O)N(C)C)n(CCc4ccc(O)c(O)c4)c3C[C@H]2CN1C(=O)c1ccccc1`, for which the z-score was 1.4.
As for `C=CC[C@@]12N=C(c3ccc(OCCCO)cc3)O[C@@H]1c1ccccc1N(CCC)C2=O`, the z-score was -0.707.
As for `O=C(NC1CC1)[C@@H]1c2ccccc2C(=O)N(Cc2ccc(OC(F)(F)F)cc2)[C@H]1c1ccc(CO)cc1`, the z-score is -0.673.
On the same count and under the same terms, for `COC(=O)[C@@]1(Cc2ccc(OC)cc2)[C@H]2c3cc(C(=O)N4CCCC4)n(Cc4ccc(C(F)(F)F)nc4)c3C[C@H]2CN1C(=O)c1ccccc1` the value was 0.945.
On the same count and under the same terms, for `CCC(CC)C(O)C1C=CC2C(=O)N(c3ccccc3)C(=O)C2N1Nc1ccccc1F` (stereo unspecified) the value was 0.492; for `C=C(COC)C(=O)CC[C@@H](OC(C)=O)c1ccccc1OCCO`, 8.39 (active); for `[N-]=[N+]=Nc1ccccc1[C@@H]1OC(c2ccc(OCCCO)cc2)=N[C@]1(CCS(=O)(=O)c1ccccc1)C(=O)NCC(O)CO` (stereo partly specified), 0.0767.
The same measure, in the same setting: for `COCCCNC(=O)[C@@]1(Sc2ccc(C)cc2)CC(=O)N(Cc2ccccc2C(F)(F)F)[C@@H]1c1ccc(CO)cc1I` the value was 0.421; for `COc1ccc([Si](C)(C)[C@H]2[C@H](CC(=O)N3Cc4ccccc4C[C@H]3CO)O[C@@]3(C(=O)N(C)c4ccccc43)[C@@H]2C)cc1`, -1.92.
